Measured values taken from PubChem BioAssay (Tox21).
Results filed as inconclusive are left out. Active and inactive are the calls of the source. Unless noted, the call rests on the fitted dose curve; in most records, active means well fitted curve in the direction sought with a large enough effect in the repeat runs; inconclusive means weak or mixed curves; inactive means no such curve, though single readings can be large; an effect the other way counts as inactive or inconclusive.

assay: qHTS assay to identify small molecule antagonists of the TGF-beta/Smad signaling pathway - cell viability counter screen (AID 1346824); conditions: SBE-bla HEK293T viability, CellTiter-Glo luminescence; series mostly up to 76.8 µM; further: nearly all actives have a fitted effect of over 50% in size
Method in brief: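 SBE-bla HEK 293T cells were plated overnight at 37 C, then given compounds in DMSO plus TGF-beta1 (added as 0.25 ng/mL solution) for 5 hr. After the bla read, CellTiter-Glo was added to the same wells and luminescence read after 30 min at room temperature.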

SMILES | outcome
CCOC(=O)CC(=O)c1ccccc1 | inactive
O=S(=O)(O)CCN1CCN(CCO)CC1 | inactive
CC(COC(C)(C)C)OCCCO (stereo unspecified) | inactive
O=C(O)c1ccc(Cl)cc1Cl | inactive
CC(C)CCCCOC(=O)c1ccccc1C(=O)OCCCCC(C)C | inactive
COc1ccc(-c2cc(=O)c3c(O)cc(O[C@@H]4O[C@H](CO[C@@H]5O[C@@H](C)[C@H](O)[C@@H](O)[C@H]5O)[C@@H](O)[C@H](O)[C@H]4O)cc3o2)cc1O | inactive
CC(C)N(c1ccccc1)C(C)C | inactive
O=Cc1ccc(Cl)c(Cl)c1 | inactive
CC(C)=CCOC(=O)c1ccccc1 | inactive
CCC(C=O)CC | inactive
CC(N)C(=O)OC(C)(C)Cc1ccc(Cl)cc1 (stereo unspecified) | inactive
Nc1nnc(-c2cccc(Cl)c2Cl)c(N)n1 | inactive
CC1(C)S[C@@H]2[C@H](N=CN3CCCCCC3)C(=O)N2[C@H]1C(=O)O | inactive
C#CC(C)N(C)C(=O)Nc1ccc(Cl)cc1 (stereo unspecified) | inactive
O=S(=O)(O)c1cc(O)c2ccc(Nc3ccccc3)cc2c1 | inactive
CCCC/C=C\CCCCCCCCCC=O | inactive
C[C@@H](Oc1ccc(CNC(=O)c2cccnc2Oc2ccc3c(c2)OCO3)c(F)c1)C(=O)O | inactive
COc1cc(C(=S)N2CCOCC2)cc(OC)c1OC | inactive
Cc1ccsc1/C=C/C1=NCCCN1C | inactive

SMILES | outcome
OCCCCC(O)CO (stereo unspecified) | inactive
NNc1nnc(NN)c2ccccc12 | inactive
CC(CN)CC(C)(C)CCN (stereo unspecified) | inactive
CCCCCCCCCCCCCC | inactive
O=P(O)(O)OP(=O)(O)O | inactive
CC(=O)CCCCn1c(=O)c2c(ncn2C)n(C)c1=O | inactive
CC(=O)N[C@@H](CCC(=O)O)C(=O)O | inactive
Cc1ccccc1OCC(O)CO (stereo unspecified) | inactive
C=C1CC/C=C(\C)CC[C@@H]2[C@@H]1CC2(C)C | inactive
CCCOC(OCCC)OCCC | inactive
CN(C)c1ccc(C=O)cc1 | inactive
c1ccc2c(c1)ccc1c3ccccc3ccc21 | inactive
NCCS | inactive
COCCOCCOCCOCCOCCO | inactive
O=C1CC(c2ccc(Cl)cc2)CC(=O)N1 | inactive
O=C1CCCC(=O)O1 | inactive
CC(=O)Nc1ccc(S(=O)(=O)Cl)cc1 | inactive
CCCCN | inactive

assay: qHTS assay to identify small molecule agonists of the TGF-beta/Smad signaling pathway - cell viability counter screen (AID 1346829); conditions: SBE-bla HEK293T viability, CellTiter-Glo luminescence, 5 h; series mostly up to 76.8 µM; further: top concentration of the series differs between compounds; nearly all actives have a fitted effect of over 45% in size
Method in brief: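 After overnight seating at 37 C and 5% CO2, reporter cells got compounds for 5 hr and FRET substrate for 2 hr; cell viability then came from CellTiter-Glo luminescence.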

SMILES | outcome
CCOC(=O)CC(=O)c1ccccc1 | inactive
O=S(=O)(O)CCN1CCN(CCO)CC1 | inactive
CC(COC(C)(C)C)OCCCO (stereo unspecified) | inactive
O=C(O)c1ccc(Cl)cc1Cl | inactive
CC(C)CCCCOC(=O)c1ccccc1C(=O)OCCCCC(C)C | inactive
CC(C)N(c1ccccc1)C(C)C | inactive
O=Cc1ccc(Cl)c(Cl)c1 | inactive
CC(C)=CCOC(=O)c1ccccc1 | inactive
CCC(C=O)CC | inactive
CC(N)C(=O)OC(C)(C)Cc1ccc(Cl)cc1 (stereo unspecified) | inactive
Nc1nnc(-c2cccc(Cl)c2Cl)c(N)n1 | inactive
CC1(C)S[C@@H]2[C@H](N=CN3CCCCCC3)C(=O)N2[C@H]1C(=O)O | inactive
O=S(=O)(O)c1cc(O)c2ccc(Nc3ccccc3)cc2c1 | inactive
CCCC/C=C\CCCCCCCCCC=O | inactive
C[C@@H](Oc1ccc(CNC(=O)c2cccnc2Oc2ccc3c(c2)OCO3)c(F)c1)C(=O)O | inactive
COc1cc(C(=S)N2CCOCC2)cc(OC)c1OC | inactive
Cc1ccsc1/C=C/C1=NCCCN1C | inactive
OCCCCC(O)CO (stereo unspecified) | inactive

SMILES | outcome
NNc1nnc(NN)c2ccccc12 | inactive
CC(CN)CC(C)(C)CCN (stereo unspecified) | inactive
CCCCCCCCCCCCCC | inactive
O=P(O)(O)OP(=O)(O)O | inactive
CC(=O)CCCCn1c(=O)c2c(ncn2C)n(C)c1=O | inactive
CC(=O)N[C@@H](CCC(=O)O)C(=O)O | inactive
Cc1ccccc1OCC(O)CO (stereo unspecified) | inactive
C=C1CC/C=C(\C)CC[C@@H]2[C@@H]1CC2(C)C | inactive
CCCOC(OCCC)OCCC | inactive
CN(C)c1ccc(C=O)cc1 | inactive
c1ccc2c(c1)ccc1c3ccccc3ccc21 | inactive
NCCS | inactive
COCCOCCOCCOCCOCCO | inactive
O=C1CC(c2ccc(Cl)cc2)CC(=O)N1 | inactive
O=C1CCCC(=O)O1 | inactive
CC(=O)Nc1ccc(S(=O)(=O)Cl)cc1 | inactive
CCCCN | inactive

assay: qHTS assay to identify small molecule agonists of the TGF-beta/Smad signaling pathway (AID 1346859; active means well fitted activation curve with a large enough effect in the signal ratio in the repeat runs, not every such curve was filed as active; the % refers to the signal ratio); conditions: SBE-bla HEK293T, TGF-beta/Smad beta-lactamase reporter, 5 h; series mostly up to 76.8 µM
Method in brief: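 Fluorescence (ex 405 nm; em 460 and 530 nm) was read 2 h after LiveBLAzer FRET substrate at RT. The preceding compound treatment of overnight-plated SBE-bla HEK293T cells lasted 5 h at 37 C.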

SMILES | outcome
CCOC(=O)CC(=O)c1ccccc1 | inactive
O=S(=O)(O)CCN1CCN(CCO)CC1 | inactive
CC(COC(C)(C)C)OCCCO (stereo unspecified) | inactive
O=C(O)c1ccc(Cl)cc1Cl | inactive
CC(C)CCCCOC(=O)c1ccccc1C(=O)OCCCCC(C)C | inactive
COc1ccc(-c2cc(=O)c3c(O)cc(O[C@@H]4O[C@H](CO[C@@H]5O[C@@H](C)[C@H](O)[C@@H](O)[C@H]5O)[C@@H](O)[C@H](O)[C@H]4O)cc3o2)cc1O | inactive
CC(C)N(c1ccccc1)C(C)C | inactive
O=Cc1ccc(Cl)c(Cl)c1 | inactive
CCC(C=O)CC | inactive
CC(N)C(=O)OC(C)(C)Cc1ccc(Cl)cc1 (stereo unspecified) | inactive
CC1(C)S[C@@H]2[C@H](N=CN3CCCCCC3)C(=O)N2[C@H]1C(=O)O | inactive
C#CC(C)N(C)C(=O)Nc1ccc(Cl)cc1 (stereo unspecified) | inactive
O=S(=O)(O)c1cc(O)c2ccc(Nc3ccccc3)cc2c1 | inactive
C[C@@H](Oc1ccc(CNC(=O)c2cccnc2Oc2ccc3c(c2)OCO3)c(F)c1)C(=O)O | inactive
COc1cc(C(=S)N2CCOCC2)cc(OC)c1OC | inactive
OCCCCC(O)CO (stereo unspecified) | inactive
NNc1nnc(NN)c2ccccc12 | inactive
CC(CN)CC(C)(C)CCN (stereo unspecified) | inactive
CCCCCCCCCCCCCC | inactive
CC(=O)CCCCn1c(=O)c2c(ncn2C)n(C)c1=O | inactive
CC(=O)N[C@@H](CCC(=O)O)C(=O)O | inactive
Cc1ccccc1OCC(O)CO (stereo unspecified) | inactive
C=C1CC/C=C(\C)CC[C@@H]2[C@@H]1CC2(C)C | inactive
CCCOC(OCCC)OCCC | inactive
CN(C)c1ccc(C=O)cc1 | inactive
c1ccc2c(c1)ccc1c3ccccc3ccc21 | inactive
NCCS | inactive
O=C1CC(c2ccc(Cl)cc2)CC(=O)N1 | inactive
CCCCN | inactive
